The panel holds about 79,000 compounds, 15% with a hit somewhere; the sample as a whole holds those more often. A number with no mark means an inactive call. Active and inactive are the calls of the source. Rule as the data show it: active = growth inhibition above about 70%; inactive = the rest.

Here are results for 10 compounds from PubChem BioAssay (NCI).

Experiment [1] in a line: NCI Yeast Anticancer Drug Screen. Data for the rad50 strain (AID 155).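 Also: 0% = growth of vehicle-only cultures of the same strain.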 As to conditions: S. cerevisiae rad50 strain growth inhibition, hits give high values. The method in brief: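 Inhibition values express reduced yeast growth in compound-treated cultures relative to vehicle-treated controls.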
A short description of experiment [2]: NCI Yeast Anticancer Drug Screen. Data for the mec2-1 strain (AID 157). Conditions: S. cerevisiae mec2-1 strain, hits give high values. The procedure, abridged: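 Each compound was tested on mec2-1 yeast, a strain altered in DNA damage repair or cell cycle control. Growth inhibition is reported relative to vehicle.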
A short description of experiment [3]: NCI Yeast Anticancer Drug Screen. Data for the sgs1 mgt1 strain (AID 161).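 Also: 0% = growth of cultures given vehicle only.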 As to conditions: S. cerevisiae sgs1 mgt1 strain, hits give high values. The method in brief:
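Read-out: growth inhibition vs vehicle controls. Cells: mutant yeast strain deficient in DNA damage repair.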

Experiment [4] is described as follows: NCI Yeast Anticancer Drug Screen. Data for the cln2 rad14 strain (AID 165).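 Also: 0% = growth equal to vehicle treated cultures.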 Conditions: S. cerevisiae cln2 rad14 strain, hits give high values. The method in brief: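 Test compounds were added to cln2 rad14 yeast cultures; inhibition of growth was then determined by comparison with vehicle treatment.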
Experiment [5] in a line: NCI Yeast Anticancer Drug Screen. Data for the mlh1 rad18 strain (AID 175). Conditions: S. cerevisiae mlh1 rad18 strain growth inhibition, hits give high values. The procedure, abridged:
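Inhibition values reflect reduced growth of mutant yeast versus vehicle-treated controls following compound exposure; the mutations affect DNA damage repair.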

Experiment [6] in a line: NCI Yeast Anticancer Drug Screen. Data for the bub3 strain (AID 167). Conditions: S. cerevisiae bub3 mutant strain, hits give high values. The procedure, abridged:
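Steps: expose the mutant yeast strain to compound; grow alongside vehicle-treated cultures; measure growth; express inhibition against the vehicle cultures.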

[7] abbreviates: at 5.0 µM (retest, dose inferred, filed as 0.5).
[8] abbreviates: at 50.0 µM (retest, dose inferred, filed as 5.0).

As to `c1cc[c]([Sn]([S]c2cccc3cccnc23)([c]2ccccc2)[c]2ccccc2)cc1`, the growth inhibition in experiment [1] (setting [7]) is 100% (active); in experiment [1] (setting [8]) it was 98% (active); in experiment [1] (at 50.0 µM), 96.3% (active); in experiment [2] (setting [7]) it was 100% (active); in experiment [2] (setting [8]), 100% (active); in experiment [2] (at 50.0 µM) it was 98.7% (active). For the same compound, the growth inhibition in experiment [3] (setting [7]) is 100% (active); in experiment [3] (setting [8]), 99% (active); in experiment [3] (at 50.0 µM), 96.9% (active); in experiment [4] (setting [7]), 99% (active); in experiment [4] (setting [8]), 99% (active); in experiment [4] (at 50.0 µM), 94.2% (active). For the same compound, the growth inhibition in experiment [5] (setting [7]) is 100% (active); in experiment [5] (setting [8]), 99% (active); in experiment [5] (at 50.0 µM), 98.1% (active).
As for `CCCCCC(=O)NNc1ccccc1`, the growth inhibition in experiment [1] (setting [7]) is 18%; in experiment [1] (setting [8]), 89% (active); in experiment [1] (at 50.0 µM), 85.3% (active); in experiment [2] (setting [7]), 1%; in experiment [2] (setting [8]) it was 76% (active); in experiment [2] (at 50.0 µM), 42.6%. For the same compound, the growth inhibition in experiment [3] (setting [7]) is 5%; in experiment [3] (setting [8]), 48%; in experiment [3] (at 50.0 µM), 80% (active); in experiment [4] (setting [7]) it was 0%; in experiment [4] (setting [8]) it was 51%; in experiment [4] (at 50.0 µM), 78% (active). The growth inhibition in experiment [6] (setting [7]) was 9%; in experiment [6] (setting [8]), 95% (active); in experiment [6] (at 50.0 µM), 83.1% (active); in experiment [5] (setting [7]) it was 22%; in experiment [5] (setting [8]), 93% (active); in experiment [5] (at 50.0 µM), 90.8% (active).
For the compound `Nc1ccc(Oc2ccc(-c3ccccc3)cc2)c(Cl)c1`, the growth inhibition is 61% in experiment [1] (setting [7]); 97% (active) in experiment [1] (setting [8]); 97.8% (active) in experiment [1] (at 50.0 µM); 61% in experiment [2] (setting [7]); 98% (active) in experiment [2] (setting [8]); 98.3% (active) in experiment [2] (at 50.0 µM). The growth inhibition in experiment [3] (setting [7]) is 72% (active); in experiment [3] (setting [8]), 98% (active); in experiment [3] (at 50.0 µM), 98% (active); in experiment [4] (setting [7]) it was 35%; in experiment [4] (setting [8]) it was 97% (active); in experiment [4] (at 50.0 µM) it was 96.3% (active). The growth inhibition in experiment [5] (setting [7]) was 89% (active); in experiment [5] (setting [8]), 97% (active); in experiment [5] (at 50.0 µM), 97.7% (active).
Consider `CCCCOc1ccc(-c2c(COC(=O)NC)c(COC(=O)NC)c(C)n2C)cc1`, for which the growth inhibition in experiment [1] (setting [7]) is 23%; in experiment [1] (setting [8]) it was 94% (active); in experiment [1] (at 50.0 µM), 85.3% (active); in experiment [2] (setting [7]) it was 14%; in experiment [2] (setting [8]), 97% (active); in experiment [2] (at 50.0 µM), 89.5% (active). Besides, the growth inhibition in experiment [3] (setting [7]) was 21%; in experiment [3] (setting [8]), 99% (active); in experiment [3] (at 50.0 µM), 90% (active); in experiment [4] (setting [7]), 19%; in experiment [4] (setting [8]) it was 85% (active); in experiment [4] (at 50.0 µM) it was 89% (active). Also, the growth inhibition was 17% in experiment [6] (setting [7]); 99% (active) in experiment [6] (setting [8]); 87.3% (active) in experiment [6] (at 50.0 µM); 20% in experiment [5] (setting [7]); 96% (active) in experiment [5] (setting [8]); 88.2% (active) in experiment [5] (at 50.0 µM).
In the case of `Oc1ccc(-c2ccccc2)cc1O`, the growth inhibition in experiment [1] (setting [7]) is 23%; in experiment [1] (setting [8]), 99% (active); in experiment [1] (at 50.0 µM) it was 76.1% (active); in experiment [2] (setting [7]) it was 13%; in experiment [2] (setting [8]) it was 100% (active); in experiment [2] (at 50.0 µM) it was 82% (active). Moreover, the growth inhibition was 12% in experiment [3] (setting [7]); 99% (active) in experiment [3] (setting [8]); 89% (active) in experiment [3] (at 50.0 µM); -3% in experiment [4] (setting [7]); 99% (active) in experiment [4] (setting [8]); 1.55% in experiment [4] (at 50.0 µM). Moreover, the growth inhibition is -6% in experiment [6] (setting [7]); 99% (active) in experiment [6] (setting [8]); 46.5% in experiment [6] (at 50.0 µM); 27% in experiment [5] (setting [7]); 99% (active) in experiment [5] (setting [8]); 81.4% (active) in experiment [5] (at 50.0 µM).
Take `O=C1C=CC2C(=O)c3ccccc3C(=O)C2=C1` (configuration not stated): the growth inhibition is 21% in experiment [1] (setting [7]); 89% (active) in experiment [1] (setting [8]); 73.5% (active) in experiment [1] (at 50.0 µM); 17% in experiment [2] (setting [7]); 76% (active) in experiment [2] (setting [8]); 63.5% in experiment [2] (at 50.0 µM). For the same compound, the growth inhibition is 4% in experiment [3] (setting [7]); 72% (active) in experiment [3] (setting [8]); 56.9% in experiment [3] (at 50.0 µM); 5% in experiment [4] (setting [7]); 71% (active) in experiment [4] (setting [8]); 66.7% in experiment [4] (at 50.0 µM). In addition, the results for the growth inhibition in experiment [5] (setting [7]), in experiment [5] (setting [8]) and in experiment [5] (at 50.0 µM) were 4%, 67% and 69.2%, respectively.
As for `CCOc1ccc2c(ccc(/C=C\c3cc(C)c4cccnc4c3O)[n+]2C)c1`, the growth inhibition in experiment [1] (setting [7]) was 91% (active); in experiment [1] (setting [8]) it was 92% (active); in experiment [1] (at 50.0 µM), 87.3% (active); in experiment [2] (setting [7]), 81% (active); in experiment [2] (setting [8]), 91% (active); in experiment [2] (at 50.0 µM), 89.2% (active). The growth inhibition in experiment [3] (setting [7]) was 87% (active); in experiment [3] (setting [8]), 93% (active); in experiment [3] (at 50.0 µM), 90% (active); in experiment [4] (setting [7]), 67%; in experiment [4] (setting [8]), 87% (active); in experiment [4] (at 50.0 µM), 86.8% (active). Moreover, the growth inhibition was 59% in experiment [6] (setting [7]); 91% (active) in experiment [6] (setting [8]); 82.8% (active) in experiment [6] (at 50.0 µM); 95% (active) in experiment [5] (setting [7]); 93% (active) in experiment [5] (setting [8]); 89% (active) in experiment [5] (at 50.0 µM).
As to `COc1ccc(C(=O)C(c2ccc(OC)cc2)C2(O)C(=O)Nc3c(C)cc(Cl)cc32)cc1` (configuration not stated), the growth inhibition was -15% in experiment [2] (setting [7]); -15% in experiment [2] (setting [8]); 89% (active) in experiment [2] (at 50.0 µM); -9% in experiment [3] (setting [7]); -9% in experiment [3] (setting [8]); 87.8% (active) in experiment [3] (at 50.0 µM). The growth inhibition in experiment [4] (setting [7]) was 3%; in experiment [4] (setting [8]) it was 3%; in experiment [4] (at 50.0 µM), 69.7%; in experiment [6] (setting [7]), -3%; in experiment [6] (setting [8]), -3%; in experiment [6] (at 50.0 µM), 89.8% (active). Besides, the growth inhibition in experiment [5] (setting [7]) was -2%; in experiment [5] (setting [8]) it was -2%; in experiment [5] (at 50.0 µM), 38.7%.
Take `CC[N+](CC)(CC)Cc1ccc(C[N+](CC)(CC)CC)cc1`: the growth inhibition in experiment [2] (setting [7]) was 1%; in experiment [2] (setting [8]) it was -2%; in experiment [2] (at 50.0 µM) it was 54.2%; in experiment [3] (setting [7]), 6%; in experiment [3] (setting [8]), -15%; in experiment [3] (at 50.0 µM), -0.8%. Moreover, the growth inhibition in experiment [4] (setting [7]) is 4%; in experiment [4] (setting [8]) it was 7%; in experiment [4] (at 50.0 µM), 92.4% (active); in experiment [6] (setting [7]) it was 5%; in experiment [6] (setting [8]), -4%; in experiment [6] (at 50.0 µM), 95.5% (active). Further, the growth inhibition is 2% in experiment [5] (setting [7]), -4% in experiment [5] (setting [8]) and 17.4% in experiment [5] (at 50.0 µM).
In the case of `O=C(NC1(OC(=O)c2ccc(Cl)cc2)CC1)c1ccc(Cl)cc1`, the growth inhibition in experiment [1] (setting [7]) is 6%; in experiment [1] (setting [8]) it was 97% (active); in experiment [1] (at 50.0 µM), 97.8% (active); in experiment [3] (setting [7]) it was 15%; in experiment [3] (setting [8]) it was 91% (active); in experiment [3] (at 50.0 µM), 95.5% (active). Besides, the growth inhibition is 25% in experiment [4] (setting [7]); 97% (active) in experiment [4] (setting [8]); 97.5% (active) in experiment [4] (at 50.0 µM); -8% in experiment [6] (setting [7]); 98% (active) in experiment [6] (setting [8]); 97.1% (active) in experiment [6] (at 50.0 µM). Further, the growth inhibition in experiment [5] (setting [7]) was 24%; in experiment [5] (setting [8]), 97% (active); in experiment [5] (at 50.0 µM) it was 96.8% (active).
